Common to all, as to assay: DAPPL (digital affinity profiling via proximity ligation, sequencing); 10 mM Tris-HCl pH 7.5, 50 mM NaCl, 1 mM DTT, 4% glycerol, room temperature, 30 min; GST-TFs on glutathione beads, 16-mer random dsDNA library, 0.1% formaldehyde crosslink after washing; high values mean tight binding
The target in one test is T1, FLI1 (Homo sapiens, UniProt Q01543 1-452).
T1 sequence: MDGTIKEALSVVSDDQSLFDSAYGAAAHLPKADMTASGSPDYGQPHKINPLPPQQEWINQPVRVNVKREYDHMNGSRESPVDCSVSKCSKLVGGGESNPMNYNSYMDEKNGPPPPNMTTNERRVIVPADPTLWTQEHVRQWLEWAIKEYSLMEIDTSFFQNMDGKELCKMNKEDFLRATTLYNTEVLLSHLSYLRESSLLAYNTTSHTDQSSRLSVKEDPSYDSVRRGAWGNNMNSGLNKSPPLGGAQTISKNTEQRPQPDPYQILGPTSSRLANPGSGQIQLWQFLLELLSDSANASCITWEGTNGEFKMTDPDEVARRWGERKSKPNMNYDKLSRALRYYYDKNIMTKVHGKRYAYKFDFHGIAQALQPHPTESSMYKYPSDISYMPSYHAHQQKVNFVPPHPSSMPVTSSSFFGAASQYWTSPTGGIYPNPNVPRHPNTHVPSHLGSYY
The conditions noted are these: protein: recombinant; tags: N-terminal GST; dsDNA, one strand shown. In outline:
(§1)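 Pools of DNA-barcoded human transcription factors, expressed in yeast as GST fusions on glutathione beads and combined with a tag-only sample, were incubated with 200 nmole of a 16-mer random double-stranded DNA library. Incubation took 30 min at room temperature in Tris/NaCl/DTT/glycerol buffer and was followed by washing, 0.1% formaldehyde crosslinking, proximity ligation (BsaI/T4 ligase, 1 h, 37 °C), PCR amplification and sequencing on an Illumina NextSeq500. Binding signal is the ratio of a hexamer's read frequency for a factor to its frequency for the tag-only sample.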

The target of a further test is T2, ELK1 (Homo sapiens, UniProt P19419 1-428).
T2 sequence: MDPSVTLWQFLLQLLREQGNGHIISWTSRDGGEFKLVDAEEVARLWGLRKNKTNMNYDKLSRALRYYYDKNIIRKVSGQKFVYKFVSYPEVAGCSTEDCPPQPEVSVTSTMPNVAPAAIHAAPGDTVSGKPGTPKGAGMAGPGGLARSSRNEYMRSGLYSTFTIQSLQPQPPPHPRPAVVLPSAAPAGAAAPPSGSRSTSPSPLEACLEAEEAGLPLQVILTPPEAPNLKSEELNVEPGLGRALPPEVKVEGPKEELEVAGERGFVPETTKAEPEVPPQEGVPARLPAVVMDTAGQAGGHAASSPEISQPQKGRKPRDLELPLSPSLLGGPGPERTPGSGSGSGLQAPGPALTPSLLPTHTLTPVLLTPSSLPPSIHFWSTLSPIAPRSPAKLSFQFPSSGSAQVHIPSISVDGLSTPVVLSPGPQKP
Particulars: protein: recombinant; tags: N-terminal GST; dsDNA, one strand shown. An outline of the steps: as §1

In a further test the target is T3, GABPA (Homo sapiens, UniProt Q06546 1-454).
T3 sequence: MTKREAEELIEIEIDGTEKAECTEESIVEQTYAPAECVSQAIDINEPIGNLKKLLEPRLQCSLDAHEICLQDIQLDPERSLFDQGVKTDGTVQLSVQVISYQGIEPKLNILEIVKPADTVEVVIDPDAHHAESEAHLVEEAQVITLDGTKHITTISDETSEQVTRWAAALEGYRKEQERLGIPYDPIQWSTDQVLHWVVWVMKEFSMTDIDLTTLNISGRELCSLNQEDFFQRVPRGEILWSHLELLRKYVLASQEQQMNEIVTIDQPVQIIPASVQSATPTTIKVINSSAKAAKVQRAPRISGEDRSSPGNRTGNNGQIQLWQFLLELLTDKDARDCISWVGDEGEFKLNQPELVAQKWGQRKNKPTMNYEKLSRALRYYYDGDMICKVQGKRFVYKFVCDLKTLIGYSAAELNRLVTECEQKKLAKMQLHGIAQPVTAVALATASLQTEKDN
The conditions noted are these: protein: recombinant; tags: N-terminal GST; dsDNA, one strand shown. In outline: as §1

Another test deals with T4, ERG (Homo sapiens, UniProt P11308 1-479).
T4 sequence: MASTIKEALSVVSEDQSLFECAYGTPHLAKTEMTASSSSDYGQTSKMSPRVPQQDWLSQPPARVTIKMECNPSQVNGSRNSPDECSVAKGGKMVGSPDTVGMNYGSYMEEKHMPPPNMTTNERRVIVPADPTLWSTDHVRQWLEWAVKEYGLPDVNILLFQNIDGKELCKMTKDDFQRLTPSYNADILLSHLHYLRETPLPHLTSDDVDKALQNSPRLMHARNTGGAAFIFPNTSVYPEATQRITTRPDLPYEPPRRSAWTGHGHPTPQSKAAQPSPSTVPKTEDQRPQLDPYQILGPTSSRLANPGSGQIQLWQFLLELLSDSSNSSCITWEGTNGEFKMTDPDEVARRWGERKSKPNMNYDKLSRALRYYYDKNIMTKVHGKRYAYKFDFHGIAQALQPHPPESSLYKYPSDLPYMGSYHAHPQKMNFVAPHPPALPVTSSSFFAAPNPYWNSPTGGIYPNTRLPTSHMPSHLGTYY
The conditions noted are these: protein: recombinant; tags: N-terminal GST; dsDNA, one strand shown. In outline:
as §1

The target of the next test is ELF1 (Homo sapiens, UniProt P32519 1-619). The conditions noted are these: protein: recombinant; tags: N-terminal GST; dsDNA, one strand shown. An outline of the steps: as §1
ELF1, sequence (P32519 whole entry): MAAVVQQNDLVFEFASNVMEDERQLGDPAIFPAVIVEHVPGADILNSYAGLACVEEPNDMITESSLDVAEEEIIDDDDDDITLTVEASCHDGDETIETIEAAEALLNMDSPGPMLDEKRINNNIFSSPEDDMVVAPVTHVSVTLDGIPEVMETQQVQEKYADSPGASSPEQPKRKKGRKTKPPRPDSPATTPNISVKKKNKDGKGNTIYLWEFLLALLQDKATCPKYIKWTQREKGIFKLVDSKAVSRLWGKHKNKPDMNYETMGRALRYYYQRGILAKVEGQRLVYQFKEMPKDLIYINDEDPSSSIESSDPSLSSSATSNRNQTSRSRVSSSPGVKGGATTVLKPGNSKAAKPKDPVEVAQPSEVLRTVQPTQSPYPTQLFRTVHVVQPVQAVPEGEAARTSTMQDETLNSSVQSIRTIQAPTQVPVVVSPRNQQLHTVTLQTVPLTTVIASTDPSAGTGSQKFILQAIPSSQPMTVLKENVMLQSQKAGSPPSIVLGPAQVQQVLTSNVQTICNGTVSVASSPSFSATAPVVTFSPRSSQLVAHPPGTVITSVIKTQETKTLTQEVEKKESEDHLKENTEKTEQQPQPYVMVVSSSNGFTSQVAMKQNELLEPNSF
The next test concerns the target T5, EHF (Homo sapiens, UniProt Q9NZC4 1-300).
T5 sequence: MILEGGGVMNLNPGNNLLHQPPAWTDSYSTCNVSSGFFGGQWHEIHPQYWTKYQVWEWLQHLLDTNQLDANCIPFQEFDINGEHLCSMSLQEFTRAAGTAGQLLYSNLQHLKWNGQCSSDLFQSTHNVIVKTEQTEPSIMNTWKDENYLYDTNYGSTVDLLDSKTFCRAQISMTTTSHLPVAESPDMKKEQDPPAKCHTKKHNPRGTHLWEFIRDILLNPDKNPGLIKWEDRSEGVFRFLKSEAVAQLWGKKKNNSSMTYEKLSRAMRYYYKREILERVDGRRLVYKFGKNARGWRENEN
The conditions noted are these: protein: recombinant; tags: N-terminal GST; dsDNA, one strand shown. In outline:
as §1

The target in another test is SPIB (Homo sapiens, UniProt Q01892 1-262). Particulars: protein: recombinant; tags: N-terminal GST; dsDNA, one strand shown. An outline of the steps: as §1
SPIB, sequence (Q01892 whole entry): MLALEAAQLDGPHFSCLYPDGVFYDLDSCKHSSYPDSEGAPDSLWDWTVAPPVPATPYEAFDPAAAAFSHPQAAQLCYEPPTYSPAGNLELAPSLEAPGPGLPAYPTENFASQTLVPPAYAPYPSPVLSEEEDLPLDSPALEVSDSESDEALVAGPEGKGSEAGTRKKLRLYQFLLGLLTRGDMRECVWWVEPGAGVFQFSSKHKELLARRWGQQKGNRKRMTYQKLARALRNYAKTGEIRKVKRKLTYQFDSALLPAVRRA
The next test concerns the target T6, FEV (Homo sapiens, UniProt Q99581 1-238).
T6 sequence: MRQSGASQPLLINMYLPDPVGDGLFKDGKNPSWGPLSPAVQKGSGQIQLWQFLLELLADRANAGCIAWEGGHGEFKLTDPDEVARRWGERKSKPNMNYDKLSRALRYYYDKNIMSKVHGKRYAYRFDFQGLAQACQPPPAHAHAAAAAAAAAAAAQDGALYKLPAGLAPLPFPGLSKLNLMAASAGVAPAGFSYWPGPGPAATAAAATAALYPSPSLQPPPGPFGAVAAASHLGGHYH
Particulars: protein: recombinant; tags: N-terminal GST; dsDNA, one strand shown. An outline of the steps:
as §1

For the next test, the target named is ETV5 (Homo sapiens, UniProt P41161 1-510). Particulars: protein: recombinant; tags: N-terminal GST; dsDNA, one strand shown. An outline of the steps:
as §1

A further test deals with HSF1 (Homo sapiens, UniProt Q00613 1-529). Particulars: protein: recombinant; tags: N-terminal GST; chain copies: 3; dsDNA, one strand shown. An outline of the steps: as §1
HSF1, sequence (Q00613 whole entry): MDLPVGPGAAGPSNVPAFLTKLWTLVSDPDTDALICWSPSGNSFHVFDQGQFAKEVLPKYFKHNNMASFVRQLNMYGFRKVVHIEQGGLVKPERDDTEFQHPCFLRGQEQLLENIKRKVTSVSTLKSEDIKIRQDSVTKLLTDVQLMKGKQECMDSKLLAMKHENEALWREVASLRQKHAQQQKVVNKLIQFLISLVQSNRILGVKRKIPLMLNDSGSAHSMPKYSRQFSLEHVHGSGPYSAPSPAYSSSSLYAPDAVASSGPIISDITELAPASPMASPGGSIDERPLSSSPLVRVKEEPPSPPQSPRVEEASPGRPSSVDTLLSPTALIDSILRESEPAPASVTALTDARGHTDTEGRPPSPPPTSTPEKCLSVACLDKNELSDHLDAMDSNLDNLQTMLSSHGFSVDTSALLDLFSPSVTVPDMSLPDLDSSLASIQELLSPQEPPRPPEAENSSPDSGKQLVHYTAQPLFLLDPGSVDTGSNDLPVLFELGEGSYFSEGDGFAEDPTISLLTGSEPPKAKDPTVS
A further test addresses T7, SPIC (Homo sapiens, UniProt Q8N5J4 1-248).
T7 sequence: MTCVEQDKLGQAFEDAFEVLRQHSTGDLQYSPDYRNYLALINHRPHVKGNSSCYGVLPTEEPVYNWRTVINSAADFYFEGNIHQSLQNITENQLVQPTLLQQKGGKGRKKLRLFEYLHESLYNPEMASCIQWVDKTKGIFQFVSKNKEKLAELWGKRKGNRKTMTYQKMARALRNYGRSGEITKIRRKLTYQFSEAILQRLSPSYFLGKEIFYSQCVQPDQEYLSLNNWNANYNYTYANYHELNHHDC
Particulars: protein: recombinant; tags: N-terminal GST; dsDNA, one strand shown. In outline:
as §1

In the next test the target is ELF4 (Homo sapiens, UniProt Q99607 1-663). Particulars: protein: recombinant; tags: N-terminal GST; dsDNA, one strand shown. An outline of the steps:
as §1

For the next test, the target named is T8, ELK4 (Homo sapiens, UniProt P28324-2 1-405).
T8 sequence: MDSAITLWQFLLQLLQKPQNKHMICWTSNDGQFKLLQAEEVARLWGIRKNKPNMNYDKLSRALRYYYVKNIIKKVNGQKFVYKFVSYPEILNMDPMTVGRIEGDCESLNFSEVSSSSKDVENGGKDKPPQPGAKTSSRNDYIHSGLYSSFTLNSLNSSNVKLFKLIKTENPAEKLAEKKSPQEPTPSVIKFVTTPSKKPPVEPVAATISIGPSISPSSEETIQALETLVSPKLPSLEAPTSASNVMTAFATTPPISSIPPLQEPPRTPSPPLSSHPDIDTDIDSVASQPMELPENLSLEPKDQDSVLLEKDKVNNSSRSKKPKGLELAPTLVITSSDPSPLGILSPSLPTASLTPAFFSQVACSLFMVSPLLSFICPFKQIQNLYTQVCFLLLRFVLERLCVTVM
The conditions noted are these: protein: recombinant; tags: N-terminal GST; dsDNA, one strand shown. In outline:
as §1

Another test addresses T9, ETV2 (Homo sapiens, UniProt O00321 1-342).
T9 sequence: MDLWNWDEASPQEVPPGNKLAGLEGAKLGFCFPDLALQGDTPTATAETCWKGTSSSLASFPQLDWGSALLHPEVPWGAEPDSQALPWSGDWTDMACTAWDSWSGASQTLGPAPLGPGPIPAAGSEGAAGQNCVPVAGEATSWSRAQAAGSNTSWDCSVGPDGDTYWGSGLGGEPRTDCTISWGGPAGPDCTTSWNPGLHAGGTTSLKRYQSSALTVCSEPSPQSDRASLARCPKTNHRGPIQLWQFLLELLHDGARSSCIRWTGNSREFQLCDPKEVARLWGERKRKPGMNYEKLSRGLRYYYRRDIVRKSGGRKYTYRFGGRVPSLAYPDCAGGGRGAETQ
The conditions noted are these: protein: recombinant; tags: N-terminal GST; dsDNA, one strand shown. In outline: as §1

The target of the next test is T10, ELF3 (Homo sapiens, UniProt P78545 1-371).
T10 sequence: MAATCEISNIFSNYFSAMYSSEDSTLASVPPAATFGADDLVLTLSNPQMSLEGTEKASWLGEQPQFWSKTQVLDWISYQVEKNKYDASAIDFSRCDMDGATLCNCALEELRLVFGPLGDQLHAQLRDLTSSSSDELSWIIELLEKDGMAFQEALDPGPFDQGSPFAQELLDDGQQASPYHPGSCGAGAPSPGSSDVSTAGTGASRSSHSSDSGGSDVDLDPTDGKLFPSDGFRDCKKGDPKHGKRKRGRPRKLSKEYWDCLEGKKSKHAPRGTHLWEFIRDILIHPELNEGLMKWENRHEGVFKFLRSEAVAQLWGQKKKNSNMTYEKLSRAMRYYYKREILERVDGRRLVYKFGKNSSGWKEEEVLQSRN
Particulars: protein: recombinant; tags: N-terminal GST; dsDNA, one strand shown. An outline of the steps:
as §1

Another test has as its target CRX (Homo sapiens, UniProt O43186 1-299). Particulars: protein: recombinant; tags: N-terminal GST; dsDNA, one strand shown. An outline of the steps:
as §1

The target of the next test is ETV1 (Homo sapiens, UniProt P50549 1-477). Particulars: protein: recombinant; tags: N-terminal GST; dsDNA, one strand shown. In outline: as §1
ETV1, sequence (P50549 whole entry): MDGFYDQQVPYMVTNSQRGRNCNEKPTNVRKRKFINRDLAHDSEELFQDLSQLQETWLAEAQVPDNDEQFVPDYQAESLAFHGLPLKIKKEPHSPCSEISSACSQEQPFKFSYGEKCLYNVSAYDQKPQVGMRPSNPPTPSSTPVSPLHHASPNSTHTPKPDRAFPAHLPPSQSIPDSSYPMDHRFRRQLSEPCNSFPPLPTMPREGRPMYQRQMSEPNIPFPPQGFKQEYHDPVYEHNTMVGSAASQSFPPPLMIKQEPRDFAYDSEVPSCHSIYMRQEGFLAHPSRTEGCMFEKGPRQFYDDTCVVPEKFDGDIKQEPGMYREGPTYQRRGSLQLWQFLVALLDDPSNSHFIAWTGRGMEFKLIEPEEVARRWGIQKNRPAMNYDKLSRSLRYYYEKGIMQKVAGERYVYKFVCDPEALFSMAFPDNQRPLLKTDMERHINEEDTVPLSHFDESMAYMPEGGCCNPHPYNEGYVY

ETV5, sequence (P41161 whole entry): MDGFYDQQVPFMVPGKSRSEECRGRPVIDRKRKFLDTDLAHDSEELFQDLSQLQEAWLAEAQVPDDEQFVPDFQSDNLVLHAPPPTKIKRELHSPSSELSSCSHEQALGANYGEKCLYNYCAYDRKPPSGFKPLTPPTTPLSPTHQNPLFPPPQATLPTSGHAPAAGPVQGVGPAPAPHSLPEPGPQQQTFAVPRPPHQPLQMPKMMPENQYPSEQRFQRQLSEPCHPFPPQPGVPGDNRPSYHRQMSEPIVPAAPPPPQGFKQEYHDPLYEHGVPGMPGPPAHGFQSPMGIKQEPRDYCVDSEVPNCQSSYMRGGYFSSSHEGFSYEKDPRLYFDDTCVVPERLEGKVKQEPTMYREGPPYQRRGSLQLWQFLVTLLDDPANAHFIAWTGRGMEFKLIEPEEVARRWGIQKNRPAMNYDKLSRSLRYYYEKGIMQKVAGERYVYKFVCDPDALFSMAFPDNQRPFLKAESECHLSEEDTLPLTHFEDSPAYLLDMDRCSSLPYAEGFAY
ELF4, sequence (Q99607 whole entry): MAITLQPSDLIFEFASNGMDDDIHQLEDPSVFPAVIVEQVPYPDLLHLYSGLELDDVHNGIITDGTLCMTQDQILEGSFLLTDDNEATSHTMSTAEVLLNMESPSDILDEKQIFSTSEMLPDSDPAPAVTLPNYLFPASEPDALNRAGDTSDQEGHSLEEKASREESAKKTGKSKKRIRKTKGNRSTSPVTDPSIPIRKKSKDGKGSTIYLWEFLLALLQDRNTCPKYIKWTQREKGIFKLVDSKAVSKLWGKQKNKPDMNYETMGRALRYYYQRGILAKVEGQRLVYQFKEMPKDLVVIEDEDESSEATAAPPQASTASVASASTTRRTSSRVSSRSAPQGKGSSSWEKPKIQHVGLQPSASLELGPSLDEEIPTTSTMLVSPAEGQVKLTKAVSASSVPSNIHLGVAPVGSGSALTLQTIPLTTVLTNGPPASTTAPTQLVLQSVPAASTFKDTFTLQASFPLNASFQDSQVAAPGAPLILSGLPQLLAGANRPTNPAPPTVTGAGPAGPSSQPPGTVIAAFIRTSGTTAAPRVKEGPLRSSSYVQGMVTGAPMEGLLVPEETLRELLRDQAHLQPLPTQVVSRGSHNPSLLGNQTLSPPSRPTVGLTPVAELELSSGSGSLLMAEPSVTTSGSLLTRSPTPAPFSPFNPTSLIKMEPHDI
CRX, sequence (O43186 whole entry): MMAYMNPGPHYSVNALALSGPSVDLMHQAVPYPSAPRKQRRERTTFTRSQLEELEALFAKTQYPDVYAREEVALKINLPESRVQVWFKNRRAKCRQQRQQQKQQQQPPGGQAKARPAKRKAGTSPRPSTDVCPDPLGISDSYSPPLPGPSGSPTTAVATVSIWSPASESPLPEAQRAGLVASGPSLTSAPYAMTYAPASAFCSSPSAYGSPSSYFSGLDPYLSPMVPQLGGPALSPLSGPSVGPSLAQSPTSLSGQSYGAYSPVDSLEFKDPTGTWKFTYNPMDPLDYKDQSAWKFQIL

Turning to TTGAGC, the binding signal is 1.22 fold enrichment (6-mer frequency, TF over GST control) with FLI1; 1.01 fold enrichment (6-mer frequency, TF over GST control) in the test with ELK1; 1.17 fold enrichment (6-mer frequency, TF over GST control) in the test with GABPA; 1.12 fold enrichment (6-mer frequency, TF over GST control) with ERG; 1.02 fold enrichment (6-mer frequency, TF over GST control) with ELF1; 1.06 fold enrichment (6-mer frequency, TF over GST control) with EHF. Further, the binding signal in the test with SPIB was 1.11 fold enrichment (6-mer frequency, TF over GST control); in the test with FEV, 1 fold enrichment (6-mer frequency, TF over GST control); in the test with ETV5, 1.03 fold enrichment (6-mer frequency, TF over GST control); with HSF1, 1.03 fold enrichment (6-mer frequency, TF over GST control); in the test with SPIC, 1.18 fold enrichment (6-mer frequency, TF over GST control); in the test with ELF4, 1.06 fold enrichment (6-mer frequency, TF over GST control). In addition, the binding signal with ELK4 was 1.04 fold enrichment (6-mer frequency, TF over GST control); with ETV2, 1.07 fold enrichment (6-mer frequency, TF over GST control); with ELF3, 1.13 fold enrichment (6-mer frequency, TF over GST control); in the test with CRX, 1.28 fold enrichment (6-mer frequency, TF over GST control); in the test with ETV1, 1.1 fold enrichment (6-mer frequency, TF over GST control).

These data come from paper PMC7862700, “An all-to-all approach to the identification of sequence-specific readers for epigenetic DNA modifications on cytosine”.
